In the library only some 2.4% were active in any assay of this set; here they are far more common.
D2 ag-1 – activates the human D2 dopamine receptor; HEK293 T-REx D2 cells, calcium flux agonist mode; 0.53% of 340,000 active; activation, % at 2 µM;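 active means activation over 3 SD above normal in the single-dose calcium agonist read, cut at about 30% in these data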; further: 0% is about no effect
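HEK293 Trex D2 cells, tetracycline-induced, o/n 30 C 5% CO2; no-wash Ca dye, RT 30–90 min; 10-cycle baseline, 23 nl cpd added, kinetic Ca read 180 s; agonist hits = positive Ca response.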
D2 antagonist – D2 dopamine receptor (human) antagonism; HEK293 TREx D2 cells, calcium flux, dopamine EC80; inhibition, % at 10 µM; 2% of 340,000 active; in the data active means inhibition above about 30%; inactive means below that, where a call was filed; further: 0% is about no effect
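Calcium mobilization kinetics were recorded at 1 s intervals in tetracycline-induced HEK293 T-REx D2 cells, first for 180 s after compound addition and then 180 s after EC80 dopamine.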
D2 ag-2 – agonists of human D2 dopamine receptor (beta-arrestin); P14416; 0.084% of 360,000 active; DiscoveRx PathHunter D2 beta-arrestin, luminescence, 90 min; 100% = 57 uM dopamine signal; activation, % (no concentration beside the values); in the data active means activation above about 40%; inconclusive means between about 15% and that limit
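DiscoveRx PathHunter D2 beta-arrestin cells (2,100/well) attached overnight, then compound-stimulated 90 min at 37 C in HBSS/10 mM HEPES/0.1% Tween-20 buffer; beta-galactosidase complementation read by luminescence after 1 h at ambient temperature. Dopamine 57 uM final (EC100) as control.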
D2 PAM-1 – human D2 receptor positive allosteric modulation; DiscoveRx D2 beta-arrestin cells, luminescence, 90 min; 100% = 57 uM dopamine signal; potentiation, % (test concentration not listed); 0.23% of 360,000 active; in the data active means potentiation above about 50%; inconclusive means mostly about 30% to 49%
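PathHunter beta-arrestin assay in DiscoveRx D2 cells. Compounds were added with an EC20 of dopamine (50 nM final) for 90 min at 37 deg C. Luminescence was read 1 h after detection reagent, with 57 uM dopamine as the EC100 control.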
D2 PAM-2 – positive allosteric modulators of human D2 dopamine receptor; 0.34% of 340,000 active; potentiation, % at 10 µM; HEK293 T-REx D2, calcium flux, EC20 dopamine potentiation; AID 485347;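 active means potentiation over 3 SD above the plate norm, cut at about 30% in these data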; further: 0% is about no effect
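Tetracycline-induced Hek293 Trex D2 cells, force-coupled to calcium, loaded with no-wash calcium dye. Compound added with 180 s kinetic read for agonism, then EC20 dopamine and a further 180 s read for potentiation.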
D3 ag – D3 receptor agonism confirmed, beta-arrestin readout. shares compounds with D2 ag-1. DiscoveRx D3 beta-arrestin cells, luminescence, 90 min. Potency, µM (series often up to 76.9 µM), for inactives: top-dose activation, usual class: activators. 4% of 2,300 active;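 further: potency means the concentration at half of the fitted maximal effect; 100% = dopamine control response; nearly all actives have a fitted effect of over 70% in size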
Target sequence (P35462 whole entry, looked up): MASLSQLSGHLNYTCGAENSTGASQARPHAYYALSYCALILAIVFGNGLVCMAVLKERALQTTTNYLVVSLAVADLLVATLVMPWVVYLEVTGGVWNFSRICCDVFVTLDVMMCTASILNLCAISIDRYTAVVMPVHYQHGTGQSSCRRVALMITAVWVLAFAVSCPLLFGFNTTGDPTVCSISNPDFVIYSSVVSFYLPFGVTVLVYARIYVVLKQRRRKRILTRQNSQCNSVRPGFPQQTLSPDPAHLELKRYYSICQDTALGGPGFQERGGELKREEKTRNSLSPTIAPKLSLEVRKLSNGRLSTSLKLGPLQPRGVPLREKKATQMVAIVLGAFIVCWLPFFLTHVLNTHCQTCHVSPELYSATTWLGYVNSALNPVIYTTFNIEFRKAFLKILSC
D2 ag-3 – activates human D2 dopamine receptor in D3 counterscreen; 5.9% of 2,300 active; DiscoveRx PathHunter D2 beta-arrestin, luminescence, 90 min; response scale: percent relative to full dopamine signal; Potency, µM (highest dose often 76.9 µM), for the others: at the highest dose activation, most hits filed as activators; shares compounds with D2 ag-1; AID 720507; further: potency means the concentration at half of the fitted maximal effect; % of control where 0% means no effect; nearly all actives have a fitted effect of over 70% in size
Starred values were filed as active, the others as inactive; ? = inconclusive; nt = no result given. Unless noted, the call rests on the fitted dose curve; in most records, active means well fitted activation curve with a large enough effect; inconclusive means small, poorly fitted or top-dose-only effect; inactive means flat fitted curve, though single readings scatter.

SMILES	D2 ag-1	D2 antagonist	D2 ag-2	D2 PAM-1	D2 PAM-2	D3 ag	D2 ag-3
O=C(Cc1c(F)cccc1Cl)OCC(=O)c1ccc[nH]1	nt	nt	-1	-18	nt	nt	nt
COc1ccc(CN2CCN(C(=O)c3ccco3)CC2)cc1OCc1ccccc1	83*	71*	?	0	-16	?	18µM*
COc1ccccc1N1CCN(CC(=O)Nc2c(C)n[nH]c2C)CC1	67*	53*	-2	-21	-21	-10%	7%
CC1=CC2=NC(=O)CC(C)(C(=O)N(CC(=O)NC(C)(C)C)C3CCCC3)N2C=C1 (configuration not stated)	-1	-2	0	3	4	nt	nt
COc1ccc(-c2c(C#Cc3ccsc3)c3cc(-c4ccc(OC)c(F)c4)ccc3n2C)cc1	1	2	-4	-8	4	-2%	-4%
COc1cccc(NC(=O)CN(C)C(=O)CCC(=O)c2cc(C)sc2C)c1	-1	-20	2	-10	9	-4%	-2%
CCN1CCN(CCOc2cccc(Cl)c2Cl)CC1	-3	-12	1	-5	7	nt	nt
CN1/C(=C\C(=O)Nc2ccc(Cl)cc2)C(C)(C)c2ccccc21	0	1	4	-1	6	nt	nt
Nc1ccc(C2=Nc3cccc4cccc(c34)N2)cc1	-1	9	?	4	-4	nt	nt
CCc1ccc(NC(=O)CSc2nnnn2C)cc1	0	-14	-4	2	6	nt	nt
O=C(COc1coc(CN2CCN(c3ccccc3F)CC2)cc1=O)Nc1ccccc1	nt	nt	-3	0	nt	nt	nt
O=C(CSC1=N/C(=C/c2ccc(Cl)c(Cl)c2)C(=O)N1c1ccccc1F)NC1CC1	1	52*	-5	15	8	20%	5%
OCC1(CCCc2ccccc2)CCN(Cc2cnc(N3CCOCC3)s2)CC1	0	-9	-2	-12	-3	nt	nt
CN(C)c1ccc(/C=N/Nc2nncc3ccccc23)cc1	0	5	0	-1	-1	nt	nt
OCC1(Cc2cccc(C(F)(F)F)c2)CCN(Cc2cc3ccccc3o2)CC1	49*	22	51*	12	-17	?	40µM*
Cc1cnc(C(=O)Nc2ccc(S(=O)(=O)NCC(C)C)cc2)cn1	15	36*	-2	-9	-8	7%	-3%
Cc1ccc(C(C)NC(=S)NCc2ccc(F)cc2)c(C)c1 (configuration not stated)	0	11	-4	-9	9	nt	nt
CCOc1ccccc1N1CCN(Cc2ccc(OC)c(OC)c2OC)CC1	-3	23	-1	-20	1	nt	nt
O=C(C1CCN(c2nnc(N3CCCC3=O)s2)CC1)N1CCN(Cc2ccc3c(c2)OCO3)CC1	57*	1	3	4	-5	1%	26%
COc1ccc2nc3ccccc3nc2c1NC(=O)c1ccc(Cl)cc1Cl	29	6	-7	-25	-3	-6%	15%
O=C(CSc1ccc(-c2ccccn2)nn1)Nc1cccc(F)c1	71*	-11	2	-4	-20	10%	9%
Cc1ccc(OCCN2CCN(C(=O)CCC(=O)Nc3nnc(C(C)C)s3)CC2)cc1	0	-5	3	-42	8	nt	nt
CCCN(C(=O)c1nc2nc(C)cc(C)n2n1)c1c(N)n(Cc2ccccc2)c(=O)[nH]c1=O	0	3	0	-2	-9	nt	nt
CCc1ccc(NC(=S)N(CCN2CCOCC2)Cc2ccccc2F)cc1	-1	3	-5	-15	-4	nt	nt
COc1ccc(S(=O)(=O)NCC(c2ccc3c(c2)OCO3)N2CCN(c3ccccc3)CC2)cc1 (configuration not stated)	66*	73*	?	28	-26	16%	11µM*
SMILES	D2 ag-1	D2 antagonist	D2 ag-2	D2 PAM-1	D2 PAM-2	D3 ag	D2 ag-3
COc1cc(C)ccc1S(=O)(=O)NC(=O)C1(C)CCN1C(=O)Cc1ccccc1Cl (configuration not stated)	nt	nt	-5	-1	nt	nt	nt
Cc1ccc(NC(=O)COC(=O)/C=C/c2cccc(Cl)c2)cc1S(=O)(=O)N1CCOCC1	-1	-13	2	-3	9	nt	nt
COc1ccc(N2CCN(CCCNC(=O)Nc3ccccc3)CC2)cc1	0	-2	-1	-24	12	nt	nt
CC(=NCCc1ccccc1)C1=C(O)CCC1=O	42*	23	3	-2	-15	-7%	-3%
CCN1CCN(c2ncnc3scc(-c4ccc(OC)cc4)c23)CC1	41*	-13	78*	5	-1	0%	40µM*
Nc1nonc1-n1nnc(C(=O)N/N=C/c2cccc(Cl)c2)c1-c1ccc2c(c1)OCO2	1	-36	-8	-8	1	nt	nt
CC(C)c1nnc(NC(=O)c2cc3cc(Br)ccc3oc2=O)s1	2	-3	6	-4	-6	-1%	0%
O=C(NCc1cccnc1)c1ccc(COc2ccccc2Cl)cc1	-1	4	1	-13	-5	nt	nt
CN(C)N1C(N)=C(C#N)C(c2ccc(Br)cc2)C2=C1CC(C)(C)CC2=O (configuration not stated)	0	-7	-2	0	4	nt	nt
CC(C)c1ccc(NC(=S)N(C)CCc2ccccn2)cc1	21	36*	-2	-8	-11	-4%	-1%
Cc1cc(NC(=O)COc2coc(CN3CCN(c4ccccc4F)CC3)cc2=O)no1	62*	15	12	7	-21	15%	?
Cc1ccccc1C(=O)NN1CCOCC1	1	-7	1	6	-2	nt	nt
COc1cccc(-c2ocnc2C(=O)Nc2ccc(N3CCOCC3)cc2N2CCOCC2)c1	-1	0	-4	-1	1	nt	nt
Cc1ccc(NC(=S)N2CCN(c3ccccn3)CC2)c(C)c1	34*	31*	-2	-1	-10	3%	3%
O=C(CN1CCc2ccccc2C1)Nc1cc(S(=O)(=O)N2CCOCC2)ccc1N1CCCC1	76*	83*	3	-39	-41	-4%	11%
CC(Sc1nnc(-c2cccnc2)n1N)C(=O)NCCC1=CCCCC1 (configuration not stated)	47*	12	3	-7	-2	14%	23%
CCOC(=O)c1c(C)[nH]c(C(=O)OCc2ccccc2)c1C	1	-4	-1	-6	-3	nt	nt

Source: PubChem
